Potency data for eight compounds are collected here from PubChem BioAssay (Tox21).

SMILES strings stand for the structures. “And” between values parts separate entries of the source, which are not always exact repeats. Equal values may be shown once. Inconclusive results are not listed. The source holds several records for some structures; these can differ, active in one and inactive in another. The source made the active and inactive calls. Unless noted, the call rests on the fitted dose curve; in most records, active means well fitted curve in the direction sought with a large enough effect in the repeat runs; inconclusive means weak or mixed curves; inactive means no such curve, though single readings can be large; an effect the other way counts as inactive or inconclusive.

Assay [1] can be described thus: qHTS assay to identify small molecule antagonists of the thyroid receptor (TR) signaling pathway - cell viability counter screen (AID 743064). Further: nearly all actives have a fitted effect of over 50% in size. Further: potency means the concentration at half of the fitted maximal effect. In outline:
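GH3.TRE-Luc cells, 4 h pre-plating; cpd + T3 1 nM final; 37 °C 23.5 h; CellTiter-Fluor 30 min; fluorescence read.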
On the technique in general: In qHTS, concentration-response curves come from the screen itself.

Assay [2] is described as follows: qHTS assay to identify small molecule antagonists of the thyroid receptor (TR) signaling pathway (AID 743065). Further: nearly all actives have a fitted effect of over 55% in size. Further: potency means the concentration at half of the fitted maximal effect. A digest of the protocol: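 Antagonism measured as loss of luciferase signal in GH3 cells stably carrying a TRE-luciferase reporter, co-treated with compound and T3 (1 nM final) for 23.5 h at 37 C. Viability was read in the same well by CellTiter-Fluor.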

The test system of assay [3] is thyroid hormone receptor (rat, GH3 cells). The assay can be described thus: qHTS assay to identify small molecule agonists of the thyroid receptor (TR) signaling pathway (AID 743066; calls by dose curve).
The target in assay [4] is Estrogen receptor (Homo sapiens) (UniProt P03372). The assay can be described thus: qHTS assay to identify small molecule antagonists of the estrogen receptor alpha (ER-alpha) signaling pathway (AID 743069; active means well fitted curve in the direction sought with a large enough effect in the signal ratio in the repeat runs, not every such curve was filed as active; the % refers to the signal ratio). A digest of the protocol:
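ER-alpha-UAS-bla GripTite HEK293 line; 2% charcoal-stripped FBS overnight; plated, 4 hr 37C/5% CO2; cpd in DMSO + 17beta-estradiol, 18 hr 37C; LiveBLAzer B/G FRET substrate 2 hr RT; fluorescence intensity.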

Assay [5] in a line: qHTS assay to identify small molecule antagonists of the estrogen receptor alpha (ER-alpha) signaling pathway - cell viability counter screen (AID 743074; calls by dose curve;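 further: HEK293 cells carrying ER-alpha-UAS-bla reporter stimulated with 17beta-estradiol; nearly all actives have a fitted effect of over 45% in size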).
Assay [6] addresses Estrogen receptor (Homo sapiens) (UniProt P03372). The assay can be described thus: qHTS assay to identify small molecule agonists of the estrogen receptor alpha (ER-alpha) signaling pathway (AID 743075; calls by dose curve;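 further: HEK293 GripTite cells with ER-alpha and UAS-driven beta-lactamase reporter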).
Assay [7] has the same target. The assay can be described thus: qHTS assay to identify small molecule agonists of the estrogen receptor alpha (ER-alpha) signaling pathway using the BG1 cell line (AID 743079). Further: nearly all actives have a fitted effect of over 20% in size. As to conditions: BG1Luc4E2 cells, ERE-luciferase agonist, 22 h; activation: at 70.3 µM (top of the series).
Assay [8] can be described thus: qHTS assay to identify small molecule antagonists of the estrogen receptor alpha (ER-alpha) signaling pathway using the BG1 cell line (AID 743080; calls by dose curve;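 further: BG1 cells stimulated with 17beta-estradiol alongside compound; nearly all actives have a fitted effect of over 25% in size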; further: potency means the concentration at half of the fitted maximal effect). A digest of the protocol: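 Luciferase inhibition measured with ONE-Glo after 30 min at RT in BG1Luc4E2 cells given test compounds and 17beta-estradiol for 21.5 h at 37 C; CellTiter-Fluor viability read in the same wells beforehand.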

Assay [9] is described as follows: qHTS assay to identify small molecule antagonists of the estrogen receptor alpha (ER-alpha) signaling pathway using the BG1 cell line - cell viability counter screen (AID 743081).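 Further: compound given together with 17beta-estradiol as the ER stimulus; nearly all actives have a fitted effect of over 45% in size.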
The target in the next assay is Aromatase (Homo sapiens) (UniProt P11511). The assay can be described thus: qHTS assay to identify aromatase inhibitors (AID 743083). Further: nearly all actives have a fitted effect of over 55% in size. Further: potency means the concentration at half of the fitted maximal effect.
Aromatase (Homo sapiens), sequence (P11511 whole entry, looked up): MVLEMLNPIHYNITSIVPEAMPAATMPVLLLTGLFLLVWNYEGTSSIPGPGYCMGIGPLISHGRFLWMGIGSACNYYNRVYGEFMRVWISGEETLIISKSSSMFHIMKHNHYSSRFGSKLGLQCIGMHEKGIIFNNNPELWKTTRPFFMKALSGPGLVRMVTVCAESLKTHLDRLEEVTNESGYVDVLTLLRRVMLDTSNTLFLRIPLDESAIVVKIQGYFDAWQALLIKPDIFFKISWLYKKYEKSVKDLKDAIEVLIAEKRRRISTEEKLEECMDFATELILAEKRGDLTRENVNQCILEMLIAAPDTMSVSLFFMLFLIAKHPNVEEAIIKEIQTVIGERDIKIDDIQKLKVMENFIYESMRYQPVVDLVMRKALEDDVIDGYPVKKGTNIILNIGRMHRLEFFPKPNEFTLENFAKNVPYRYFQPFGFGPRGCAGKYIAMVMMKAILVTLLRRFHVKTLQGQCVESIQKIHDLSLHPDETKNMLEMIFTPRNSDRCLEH
The nature of assay [10]: qHTS assay to identify aromatase inhibitors - cell viability counter screen (AID 743084).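 Further: cells stimulated with testosterone during compound exposure; nearly all actives have a fitted effect of over 55% in size.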
Assay [11] concerns the target Aryl hydrocarbon receptor (Homo sapiens) (UniProt P35869). The assay can be described thus: qHTS assay to identify small molecule that activate the aryl hydrocarbon receptor (AhR) signaling pathway (AID 743085). Further: nearly all actives have a fitted effect of over 15% in size. Further: potency means the concentration at half of the fitted maximal effect.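 On activation: HG2L7.5c1 human HepG2 liver cells with stably integrated DRE-driven firefly reporter.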 A digest of the protocol:
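Luminescence read-out: ONE-Glo reagent, 30 min at room temperature, in HG2L7.5c1 HepG2 reporter cells treated 24 h at 37C. Viability was measured beforehand by CellTiter-Fluor fluorescence after 30 min at 37C.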

Assay [12] in a line: qHTS assay to identify small molecule that activate the aryl hydrocarbon receptor (AhR) signaling pathway - cell viability counter screen (AID 743086). Further: nearly all actives have a fitted effect of over 45% in size. In outline: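 Cytotoxicity counter screen: CellTiter-Fluor signal (30 min, 37 C) in 4000 HepG2 cells/well carrying the DRE-luciferase reporter, following 24 h compound exposure at 37 C.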
Assay [13] can be described thus: qHTS assay to identify small molecule antagonists of the peroxisome proliferator-activated receptor gamma (PPARg) signaling pathway - cell viability counter screen (AID 743194). Further: nearly all actives have a fitted effect of over 55% in size. As to conditions: Potency: co-treated with 50 nM rosiglitazone unless noted. A digest of the protocol:
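Viability was measured as CellTiter-Glo luminescence in GeneBLAzer PPARg UAS-bla HEK293H cells. These cells had been exposed 17 h at 37 C to compounds together with rosiglitazone at 50 nM final, with the beta-lactamase readout taken in the same wells.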

Assay [14] can be described thus: qHTS assay for small molecule agonists of the antioxidant response element (ARE) signaling pathway (AID 743202; active means well fitted activation curve with a large enough effect in the signal ratio in the repeat runs, not every such curve was filed as active; the % refers to the signal ratio; further: potency means the concentration at half of the fitted maximal effect). In outline: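 Quantitative high-throughput format in HepG2 cells bearing an integrated ARE-beta-lactamase reporter. Compound exposure lasted 16 h at 37 C, and fluorescence was read 2 h after adding LiveBLAzer B/G substrate at room temperature.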
Assay [15] can be described thus: qHTS assay for small molecule agonists of the antioxidant response element (ARE) signaling pathway - cell viability counter screen (AID 743203; calls by dose curve; further: nearly all actives have a fitted effect of over 55% in size). In outline: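 Following 16 hrs of compound treatment at 37C, HepG2 cells with an ARE-controlled beta-lactamase gene were lysed with CellTiter-Glo. Luminescence was read after 30 min at room temperature.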
Assay [16] in a line: qHTS assay for small molecule activators of the heat shock response signaling pathway - cell viability counter screen (AID 743209). Further: nearly all actives have a fitted effect of over 50% in size. Further: potency means the concentration at half of the fitted maximal effect. A digest of the protocol:
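Readout: CellTiter-Glo luminescence, 30 min at room temperature. System: HSE-bla HeLa cells, 1500/well, plated overnight. Treatment: compounds in DMSO, 5 h at 37 C.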

Assay [17] deals with Peroxisome proliferator-activated receptor gamma (Homo sapiens) (UniProt P37231). The assay can be described thus: qHTS assay to identify small molecule agonists of the peroxisome proliferator-activated receptor gamma (PPARg) signaling pathway (AID 743094; active means well fitted activation curve with a large enough effect in the signal ratio in the repeat runs, not every such curve was filed as active; the % refers to the signal ratio). In outline: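 Compounds dissolved in DMSO were added to PPARg UAS-bla HEK293H cells for 17 h at 37C, and reporter expression was quantified by fluorescence intensity after 1 h with LiveBLAzer B/G FRET substrate.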
Peroxisome proliferator-activated receptor gamma (Homo sapiens), sequence (P37231 whole entry, looked up): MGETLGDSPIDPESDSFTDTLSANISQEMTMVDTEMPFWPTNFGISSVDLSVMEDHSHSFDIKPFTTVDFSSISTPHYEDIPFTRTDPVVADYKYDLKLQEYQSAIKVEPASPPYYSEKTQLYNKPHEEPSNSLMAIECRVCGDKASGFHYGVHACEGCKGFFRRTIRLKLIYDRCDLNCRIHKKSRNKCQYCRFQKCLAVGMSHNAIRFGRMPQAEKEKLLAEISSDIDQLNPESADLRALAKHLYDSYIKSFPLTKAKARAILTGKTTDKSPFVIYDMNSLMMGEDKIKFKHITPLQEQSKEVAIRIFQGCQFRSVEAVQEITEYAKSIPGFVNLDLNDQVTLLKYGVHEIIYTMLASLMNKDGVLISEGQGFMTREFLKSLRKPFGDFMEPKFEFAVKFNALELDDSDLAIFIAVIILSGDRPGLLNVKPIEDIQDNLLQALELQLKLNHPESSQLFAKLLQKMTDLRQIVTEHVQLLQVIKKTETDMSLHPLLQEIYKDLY

The target is the same in assay [18]. The assay can be described thus: qHTS assay to identify small molecule antagonists of the peroxisome proliferator-activated receptor gamma (PPARg) signaling pathway (AID 743191; calls by dose curve; further: nearly all actives have a fitted effect of over 30% in size). A digest of the protocol:
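Beta-lactamase reporter under UAS control in HEK293H PPARg-bla cells; compound treatment 17 h at 37C. Read-out: fluorescence intensity after 1 h room-temperature incubation with LiveBLAzer B/G FRET substrate.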

The nature of assay [19]: qHTS assay for small molecule activators of the heat shock response signaling pathway (AID 743210; active means well fitted activation curve with a large enough effect in the signal ratio in the repeat runs, with a control signal flat, not every such curve was filed as active; the % refers to the signal ratio;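 further: HeLa cells with beta-lactamase reporter driven by heat shock elements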). In outline: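 HeLa HSE-bla cells, overnight plating; cpd in DMSO 5 h, 37 C; LiveBLAzer B/G FRET substrate 2.5 h RT; fluorescence intensity read.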

Estrogen receptor (Homo sapiens), sequence (P03372 whole entry, looked up): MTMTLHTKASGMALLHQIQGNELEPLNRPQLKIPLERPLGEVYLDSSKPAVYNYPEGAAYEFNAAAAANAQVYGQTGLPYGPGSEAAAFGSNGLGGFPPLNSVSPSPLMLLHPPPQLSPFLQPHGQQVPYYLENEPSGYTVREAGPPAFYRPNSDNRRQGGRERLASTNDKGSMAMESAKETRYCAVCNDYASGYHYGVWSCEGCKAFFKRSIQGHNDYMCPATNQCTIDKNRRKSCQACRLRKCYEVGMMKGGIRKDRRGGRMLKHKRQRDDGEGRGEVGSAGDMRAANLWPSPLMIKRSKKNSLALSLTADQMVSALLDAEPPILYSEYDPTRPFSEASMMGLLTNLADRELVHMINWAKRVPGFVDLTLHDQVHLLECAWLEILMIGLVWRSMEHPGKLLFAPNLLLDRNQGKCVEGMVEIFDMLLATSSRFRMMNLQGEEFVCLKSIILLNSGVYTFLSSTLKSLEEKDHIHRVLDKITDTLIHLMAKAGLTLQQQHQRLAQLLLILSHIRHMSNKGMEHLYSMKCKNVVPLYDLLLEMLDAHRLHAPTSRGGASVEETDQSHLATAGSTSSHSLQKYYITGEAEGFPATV
Aryl hydrocarbon receptor (Homo sapiens), sequence (P35869 whole entry, looked up): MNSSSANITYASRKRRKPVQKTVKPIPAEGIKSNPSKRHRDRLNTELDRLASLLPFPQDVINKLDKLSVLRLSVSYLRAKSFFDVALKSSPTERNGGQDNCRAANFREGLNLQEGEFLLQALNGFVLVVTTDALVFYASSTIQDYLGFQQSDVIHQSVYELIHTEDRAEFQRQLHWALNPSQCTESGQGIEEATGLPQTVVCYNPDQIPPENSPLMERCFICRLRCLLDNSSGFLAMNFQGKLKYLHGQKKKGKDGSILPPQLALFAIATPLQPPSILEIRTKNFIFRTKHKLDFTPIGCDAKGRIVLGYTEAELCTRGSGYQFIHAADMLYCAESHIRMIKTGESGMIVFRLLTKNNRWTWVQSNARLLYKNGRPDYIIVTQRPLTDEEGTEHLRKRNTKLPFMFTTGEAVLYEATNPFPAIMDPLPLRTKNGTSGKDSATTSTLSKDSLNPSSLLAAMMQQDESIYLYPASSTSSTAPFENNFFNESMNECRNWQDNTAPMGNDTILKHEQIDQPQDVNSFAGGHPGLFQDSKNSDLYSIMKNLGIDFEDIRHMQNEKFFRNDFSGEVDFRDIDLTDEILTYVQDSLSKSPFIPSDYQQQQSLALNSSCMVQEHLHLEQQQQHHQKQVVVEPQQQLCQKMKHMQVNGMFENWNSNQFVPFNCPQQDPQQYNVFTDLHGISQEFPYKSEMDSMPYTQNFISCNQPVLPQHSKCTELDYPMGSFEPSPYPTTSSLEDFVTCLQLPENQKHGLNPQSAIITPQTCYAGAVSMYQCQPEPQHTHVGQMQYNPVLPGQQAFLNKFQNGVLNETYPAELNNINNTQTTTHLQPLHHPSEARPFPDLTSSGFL

As to `C=Cc1cccc(CCl)c1`, the Potency entry in [1], in assay [2], in assay [3], in assay [4], in assay [5] and in assay [6] was “inactive” in each case. Besides, the Potency entry (in [7]; in [8]; in [9]; with Aromatase (Homo sapiens); in [10]; in assay [11]) was “inactive” each time. Further, the Potency entry in assay [12], in assay [13], in assay [15] and in [16] was “inactive” each time. Besides, the Potency in [14] is 55.9 µM (active).
Take `ClCBr`: the Potency result in [1], in [2], in assay [3], in [4], in assay [5] and in assay [6] was “inactive” in each case. Also, the Potency entry (in assay [8]; in assay [9]; with Aromatase (Homo sapiens); in [10]; in [11]; in assay [12]) was “inactive” each time. The Potency entry in assay [17], in [18], in assay [13], in assay [15], in assay [16] and in assay [19] was “inactive” throughout.
Regarding `BrCC(Br)(Br)Br`, the Potency entry in assay [1], in assay [2], in assay [3], in [4], in assay [5] and in [6] was “inactive” each time. The Potency result (in [7]; in [9]; with Aromatase (Homo sapiens); in assay [10]; in [11]; in assay [12]) was “inactive” throughout. Besides, the Potency entry in [16] was “inactive”. In addition, in assay [8], the Potency was 35.6 µM (active).
As for `C=CCOC(=O)c1ccccc1N`, the Potency entry in assay [1], in assay [2], in assay [3], in assay [4], in assay [5] and in [6] was “inactive” in each case. The Potency entry (in assay [7]; in assay [8]; in assay [9]; with Aromatase (Homo sapiens); in assay [10]; in assay [12]) was “inactive” each time. Also, the Potency result in assay [17], in assay [18], in [13], in assay [14], in assay [15] and in assay [16] was “inactive” in each case.
In the case of `COP(=S)(OC)Oc1ccc([N+](=O)[O-])c(C)c1`, the Potency result in [1], in assay [2], in assay [3], in [5], in [6] and in assay [7] was “inactive” throughout. The Potency entry in assay [8], in assay [9], in assay [10], in assay [12], in assay [17] and in [18] was “inactive” in each case. Moreover, the Potency result in assay [15] and in [16] was “inactive” in each case. For the same compound, the Potency in assay [11] is 48.6 µM (active).
In the case of `CC(C)(C)c1ccc(OP(=O)(Oc2ccccc2)Oc2ccccc2)cc1`, the Potency in assay [1] and in [2] was 27.5 µM (active) throughout. For the same compound, the Potency result (in assay [3]; in [5]; in [6]; in assay [8]; in [9]; with Aromatase (Homo sapiens)) was “inactive” throughout. In addition, the Potency result in assay [10], in [11], in assay [12], in assay [15] and in assay [19] was “inactive” in each case.
Take `Clc1ccc(C(c2ccc(Cl)cc2)C(Cl)Cl)cc1`: the Potency was 24.7 µM (active) and 68.6 µM (active) in assay [1]; 24.7 µM (active) and 43.3 µM (active) in assay [2]; 62.1 µM (active) and inactive with Aromatase (Homo sapiens); 49 µM (active) in [16]. Besides, the Potency entry in [3], in assay [4], in assay [5], in assay [6], in assay [8] and in assay [9] was “inactive” each time. Also, the Potency entry in assay [10], in assay [11] and in assay [12] was “inactive” throughout.
Regarding `CNC(=O)Oc1cc(C)cc(C(C)C)c1`, the Potency entry in assay [1], in assay [2], in [3], in [5], in assay [6] and in assay [7] was “inactive” each time. Also, the Potency entry (in [8]; in assay [9]; with Aromatase (Homo sapiens); in [10]; in assay [11]; in assay [12]) was “inactive” throughout. The Potency entry in assay [17], in assay [13], in assay [15], in assay [16] and in assay [19] was “inactive” throughout.
